Test results as given in PubChem BioAssay AID2315 (National Center for Advancing Translational Sciences (NCATS), 2010).
Out of some 290,000 compounds screened, about 27,000 (9.3%) were called active. Many of the other results were omitted from the sample, so actives are more common in it than they were. Unmarked numbers belong to inactive results. Rule as the data show it: active = inhibition mostly above about 28% (no sharp cut-off); inactive = mostly below about 43%.

experiment: A qHTS for Small Molecule Inhibitors of Shiga Toxin; settings: Vero cells, Shiga toxin protein synthesis inhibition reporter; at 38.7 µM, stronger effect = higher value; also: 0% is about no effect

Structure (SMILES) | inhibition
CC(O)c1cccc(NC(=O)Cc2cccc3ccccc23)c1 (stereo not drawn) | 0.246%
N#C/C(=C/c1ccc(-c2ccccc2[N+](=O)[O-])o1)C(=O)NCCN1CCCCC1 | 6.58%
O=C(Cc1ccccc1)Nc1ccc(NC(=O)c2cccnc2)cc1 | -11.9%
COc1ccc2oc(=O)c(C(=O)N3CCCc4ccccc43)cc2c1 | -5.55%
CN(CCc1ccccc1)c1ccc([N+](=O)[O-])cn1 | -3.15%
Cn1c(=O)c2c(nc(NCCc3ccccc3)n2Cc2ccccc2)n(C)c1=O | -11.5%
Cc1nc(-c2ccccc2)sc1-c1nnc(C2CC2)o1 | 87.2% (active)
CCOC(=O)c1c(NC(=O)c2ccc(N3CCOCC3)c([N+](=O)[O-])c2)sc(C)c1C | 9.37%
O=C(CNCc1ccc(F)cc1)Nc1ccccc1-c1ccccc1 | -4.12%
COc1ccccc1NC(=O)C1CCN(C(=O)c2ccc(C(C)(C)C)cc2)CC1 | 18.1%
O=C1CCC(C(=O)N2CCC(O)(c3ccccc3)CC2)CN1CCc1ccccc1 (stereo not drawn) | -9.01%
Cc1ccc(OCCCCc2c(C)n[nH]c2C)cc1 | 25.2%
c1cnc(Nc2nc(-c3ccc4ccccc4c3)cs2)nc1 | 154% (active)
CNC(=O)c1sc(Nc2ccc(OCc3ccccc3)cc2)nc1C | 43.2%
Cc1ccc(-n2ncc3c(Nc4cccc(C(=O)O)c4)ncnc32)cc1 | 76.6% (active)
O=C(NC(=S)Nc1ccccc1C(=O)O)c1ccc(-c2ccc(Br)cc2)o1 | 125% (active)
CSc1cccc(NC(=O)CN2C(=O)COc3ccc(S(=O)(=O)N4CCOCC4)cc32)c1 | 10.9%
O=C(c1ccc(OC2CCN(C/C=C/c3ccc(F)cc3)CC2)cc1)N1CCCCC1 | -5.42%
CN1CCN(Cc2c(O)ccc3c2oc(=O)c2ccccc23)CC1 | 23.3%
Cc1ccnc2nc(C(=O)Nc3nnc(-c4ccccc4)o3)nn12 | 71.9% (active)
CC(=O)c1ccc(S(=O)(=O)NCc2nnnn2-c2ccccc2)cc1 | -2.55%
COc1cc2ccccc2cc1C(=O)N(CCN(C)C)c1nc2c(F)cccc2s1 | -10.4%
Cc1cc2nc(C)n(CCCNC(=O)Nc3ccccc3)c2cc1C | 9%
COc1ccc(C(C(=O)NC(C)(C)C)N(Cc2ccc(F)cc2)C(=O)CCC(=O)Nc2cc(C)on2)cc1 (stereo not drawn) | -4.11%

Structure (SMILES) | inhibition
O=C(NCC1CCCO1)c1cc2c([nH]c3ccccc32)c(-c2ccc(F)cc2)n1 (stereo not drawn) | -7.75%
COc1ccc(/C=C/C(=O)N2CCCC2)cc1OC | 3.99%
COc1cccc(C(=O)NNS(=O)(=O)c2ccc(F)cc2)c1 | 0.43%
Cc1cc(C(F)(F)F)nc(SCC(=O)Nc2nccs2)n1 | -9.67%
Cc1cc(C)nc(N2CCC(C(=O)Nc3ccc4c(c3)OCCO4)CC2)n1 | 51.5%
O=C(NCC(=O)N1CCN(c2ccccc2F)CC1)c1cccs1 | 26.2%
COc1ccc(/C=N/n2nnnc2N)cc1OC | -3.85%
COc1ccccc1CNC(=O)C1CCN(C(=O)[C@@H]2Cc3ccccc3CN2)CC1 | 13.3%
Cc1ccc(S(=O)(=O)N(C)C)cc1NC(=O)C1Cc2ccccc2CN1C(=O)c1ccco1 (stereo not drawn) | -7.79%
O=C(COC(=O)Cn1cnc2ccccc21)Nc1cccc2c1C(=O)c1ccccc1C2=O | -13.5%
C=CCN(C(=O)Nc1ccc2c(c1)nc(C)n2C)c1ccccc1 | 46.7% (active)
Cc1c(C(=O)OC(C)C)sc(NC(=O)c2cccnc2)c1C#N | 30.6%
Cc1ccc(O)c(NC(=O)COc2cc(C)ccc2C)c1 | -27.8%
O=C(O)C1CCCN1S(=O)(=O)c1ccc(Br)cc1 (stereo not drawn) | -1.18%
Cc1ccccc1N1CC(c2nc3ccccc3[nH]2)CC1=O (stereo not drawn) | -11.9%
COc1cccc(NC(=S)NCc2ccco2)c1 | -1.12%
Cc1ccc(C(=O)N/C(=C\c2cn(S(=O)(=O)N(C)C)c3ccccc23)C(=O)N2CCCC2)cc1 | -2.9%
O=C(COc1ccc2c(c1)CCC2)N1CCN(c2ccc(F)cc2)CC1 | -11.3%
O=C(Nc1cccc(-c2nc3ncccc3o2)c1)c1ccco1 | 1.9%
CCOC(CNC(=O)C1CCN(S(=O)(=O)c2ccc3nc4c(c(C(=O)O)c3c2)CC(C)CC4)CC1)OCC (stereo not drawn) | 16.6%
Cc1ccc(S(=O)(=O)N2CCC(C)CC2)cc1C(=O)NCc1ccccn1 | 5.07%
CCc1cc2c(=O)c(-c3ccc(F)cc3)c(C(F)(F)F)oc2cc1OCC(=O)O | 5.27%
O=S(=O)(c1cc(Cl)ccc1Cl)N1CCN(Cc2ccco2)CC1 | -10.2%
COC(=O)CCC(=O)N1CCCC(CO)(Cc2ccccc2)C1 (stereo not drawn) | 110% (active)

Structure (SMILES) | inhibition
CCn1c(=S)sc2c(=O)n(CC(=O)Nc3cccc(Br)c3)c(C)nc21 | 13.8%
COc1ccccc1N1N=C(c2cccs2)CC1c1ccccc1 (stereo not drawn) | 36.3% (active)
CCCn1nnnc1NCc1ccc(OC)cc1 | -12.1%
COc1cc(C(C)=O)ccc1OC(=O)CN1C(=O)c2ccccc2C1=O | -4.18%
Cc1ccc(C(=O)NC(C)c2ccccc2)cc1Br (stereo not drawn) | 38.4%
Cc1cccc(N2C(=O)c3ccc(C(=O)Nc4cccc(C(=O)O)c4)cc3C2=O)c1 | 19%
CCN(CC)CCCNC(=O)c1cc2c(=O)[nH]c3ccc(C)cc3c2s1 | -4.39%
O=C(NCCN1CCN(C(=O)c2cccc([N+](=O)[O-])c2)CC1)C(=O)NCc1ccc(Cl)cc1 | -5.68%
O=C(N/N=C\c1ccc(-c2ccc(Cl)c(Cl)c2)o1)C(=O)N1CCCC1 | -9.82%
CCc1nn(CCCC(=O)NCc2ccc(C)cc2)c(=O)c2cc3occc3n12 | 18.7%
COc1ccc2[nH]c(=O)c(CN(Cc3cccnc3)S(=O)(=O)c3ccccc3F)cc2c1 | -10.7%
O=C(N/N=C/c1ccc(OCc2ccccc2)cc1)c1ccc(O)cc1 | 51.1%
COc1ccc(C(=O)N(C)CC(O)c2ccccc2)cc1OC1CCN(C(C)=O)CC1 (stereo not drawn) | -21%
C=CCN(c1ccc(C(=O)Nc2cc(C)cc(C)c2)cc1)S(C)(=O)=O | 1.49%
COc1ccc(C(=O)CC2C(=O)N(C)C(=O)N(C)C2=O)cc1 | 13.8%
COc1cccc(CNC(=O)c2nnn(CC(=O)Nc3cc(C)ccc3C)c2N)c1 | -3.78%
O=Cc1ccc(OCc2cn3ccccc3n2)cc1 | 57.2% (active)
Cc1n[nH]c(=O)n1-c1ccc(C(C)C)cc1 | -1.39%
Cc1ccc(/C=N/NC(=O)CSc2ccccn2)o1 | 17.6%
COC(=O)c1sc(N2CCN(Cc3ccccc3)CC2)nc1N | -8.35%
CC(C)c1cc(C(=O)N/N=C/C(Br)=C/c2ccccc2)n[nH]1 | 47.5% (active)
COc1ccc(-c2cc(C(=O)N3CCN(Cc4ccc5c(c4)OCO5)CC3)on2)cc1OC | -5.83%
O=C(COc1ccc(S(=O)(=O)N2CCOCC2)cc1Cl)N1CCOCC1 | -5.97%
O=C(Cc1nn[nH]n1)NCCC1=CCCCC1 | -11.6%

Structure (SMILES) | inhibition
COc1ccc(C(=O)NC2CCN(C(=S)Nc3ccccc3)CC2)cc1 | -2.02%
COc1ccccc1N1CC(O)=C(c2nc3ccccc3s2)C1=N | 31.4% (active)
N#Cc1ccc(C(=O)Nc2cccc3cccnc23)c(F)c1 | -0.419%
CCCCCc1ccc(-c2cn(Cc3ccc4ccccc4c3)nn2)cc1 | -7.01%
COCC1CCN(C(=O)C2CCC(=O)N(Cc3cccc(C(F)(F)F)c3)C2)CC1 (stereo not drawn) | 38.4% (active)
CCCc1c(C(=O)N/N=C(\C)CCc2ccc(OC)cc2)nnn1-c1nonc1N | -11%
Oc1ccc(Br)cc1C=Nc1ccc2[nH]ncc2c1 | -11.4%
c1ccc(-n2ncc(-c3nn[nH]n3)n2)cc1 | -22.5%
Cc1ccc(OCC(=O)NC(C)c2ccccc2)cc1C (stereo not drawn) | -6.99%
Cn1c(CCNS(=O)(=O)c2ccc(F)cc2)nnc1SCc1cccnc1 | 16.6%
COc1ccccc1/C=C1\SC(=O)N(CCC(=O)N(C)C2CCS(=O)(=O)C2)C1=O (stereo not drawn) | 18.1%
CCC(C)(C)C1CCC(=NNC(=O)c2ccc(Br)o2)CC1 (stereo not drawn) | 123% (active)
Cc1ccc(Cn2ccc(NC(=O)C3C4CCC(C4)C3C(=O)O)n2)cc1 (stereo not drawn) | -3.4%
Cc1cc(C)cc(NC(=O)N(C)Cc2ccccc2)c1 | 13.5%
COc1ccc(-c2c(C#Cc3ccccc3)c3ccccc3n2C)cc1 | 43.7% (active)
O=C(NCc1cccnc1)Nc1ccccc1F | 19.6%
CCn1c(SCC(=O)NC2CCCC2)nnc1-c1ccoc1C | -5.62%
Cc1ccc(C(=O)NC2CCN(C(=O)Nc3ccc(F)cc3)CC2)cc1 | -7.26%
O=C(c1cccs1)N1CCN(C(=O)N2CCOCC2)CC1 | -6.78%
CCCCc1ccc(NC(=O)NCc2cccnc2)cc1 | 6.04%
COc1ccc(OCc2cc(C(=O)N3CCCC3)no2)c2ccccc12 | 147% (active)
